From PubChem BioAssay (NCATS)
Records with an inconclusive call do not appear. The source holds several records for some structures; these can differ, active in one and inactive in another. Activity calls are given as the source filed them. Unless noted, calls come from the whole dose curve; as a rule, active = well fitted curve in the direction sought with a large enough effect; inconclusive = small, poorly fitted or top-dose-only effect, or another doubt; inactive = no such curve, though single readings can be large; an effect the other way counts as inactive or inconclusive.

What was measured:
[1] = target: Thioredoxin reductase 1, cytoplasmic (Rattus norvegicus) (UniProt O89049); assay: qHTS Assay for Substrates of Mammalian Selenoprotein Thioredoxin Reductase 1 (TrxR1) (AID 488772);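 note: series mostly up to about 57 µM; 0% is about no effect; a drop in NADPH fluorescence below the no-compound background marks a TrxR1 substrate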
Method in brief: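 In this dual-purpose format, potential substrates are identified from the first fluorescence read after selenite addition, not from the 8-minute delta. Rat enzyme is preincubated with NADPH and then with compound at ~22 deg C.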

[2] = target: Thioredoxin reductase 1, cytoplasmic (Rattus norvegicus) (UniProt O89049); assay: qHTS Assay for Inhibitors of Mammalian Selenoprotein Thioredoxin Reductase 1 (TrxR1) (AID 488773); details: Potency: inhibition;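 note: drop in NADPH fluorescence over an 8 min run after selenite addition; series mostly up to about 57 µM; % is set by controls: 0 for no effect and ±100 for the full control effect; nearly all actives have a fitted effect of over 40% in size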
Method in brief: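 Inhibition is scored from the loss of NADPH fluorescence between first and last reads of an 8-min kinetic run. Selenite (400 uM) was the substrate, added after 15 min compound preincubation at room temperature.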

[3] = target: M-phase phosphoprotein 8 (Homo sapiens) (UniProt Q99549); assay: qHTS Validation Assay for Inhibitors for MPP8 Chromodomain Interactions with Methylated Histone Tails (AID 488949); note: nearly all actives have a fitted effect of over 55% in size; note: potency is the fitted concentration of half-maximal effect
Method in brief: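 50 nM MPP8 + 50 nM b-H3K9me3 peptide, PBS pH 7.4/0.01% Tween-20, 30 min RT; + cpd 30 min RT; + AlphaScreen donor/Ni-chelate acceptor beads 10 ug/mL final, 30 min dark; luminescence read.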

[4] = target: Methanococcus maripaludis chaperonin (MmCpn) (UniProt Q6LX38); assay: High-Throughput Screening for Modulators of Cytosolic Chaperonin Activity: MmCpn Primary Screen (AID 488978);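 note: 50 nM MmCpn enzyme hydrolysing 30 µM ATP at 37 °C; 0% is about no effect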
Method in brief: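 Steps: chaperonin 50 nM final; add compound, 5 min RT; start with ATP, 30 uM final; hold 10 min at 37C; add ADP Transcreener HTRF reagent, 5 min; read ex 320, em 590 and 665 nm.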

[5] = target: Transient receptor potential cation channel subfamily V member 1 (Homo sapiens) (UniProt Q8NER1); assay: HTS Assay for Compounds that Act as Enhancers of the Vanilloid Receptor 1 (AID 488979); note: 0% is about no effect
Method in brief: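 Calcium influx kinetics via Fluo-8 (480/520 nm) in TRPV1-expressing cells, 2000/well cultured overnight at 35.5C. Compound-alone read 3 min (agonist phase), followed by EC20 capsaicin challenge for 2 min (enhancer phase).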

[6] = target: Thyrotropin receptor (Homo sapiens) (UniProt P16473); assay: qHTS Assay for Antagonists of the Thyroid Stimulating Hormone Receptor (AID 488980); note: series mostly up to about 58 µM; 0% is about no effect
Method in brief: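 Readout is cAMP by HTRF competition between cellular cAMP and cAMP-d2 for a cryptate-labelled antibody. Antagonism was assessed in TSHR-transfected HEK293 cells stimulated with 4 nM TSH (EC80, final) in the presence of RO 20-1724.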

[7] = target: D(1A) dopamine receptor (Homo sapiens) (UniProt P21728); assay: HTS Assay for Allosteric Agonists of the Human D1 Dopamine Receptor: Primary Screen for Agonists (AID 488981); note: potency is the fitted concentration of half-maximal effect; for activation: 0% is about no effect
Method in brief: (§1)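 Calcium flux in an inducible, force-coupled HEK293 Trex D1 line (overnight at 30 C): agonist mode is the 180 s kinetic read after compound; potentiator mode is the following 180 s read after dopamine at EC20.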

[8] = target: D(1A) dopamine receptor (Homo sapiens) (UniProt P21728); assay: HTS Assay for Allosteric Agonists of the Human D1 Dopamine Receptor: Primary Screen for Potentiators (AID 488982); note: 0% is about no effect
Method in brief: as §1

[9] = Validation screen for small molecules that induce genotoxicity in human embryonic kidney (HEK293T) cells expressing luciferase-tagged ELG1 (AID 493106); note: 0% is about no effect
Method in brief: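 In this validation screen, increased ELG1-luciferase signal flags compounds causing genetic stress. HEK293T reporter cells are treated 16 hr (37 °C, 5% CO2), developed with ONE-Glo for 30 min at room temperature, and imaged on a CCD-based reader.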

[10] = target: ATPase family AAA domain-containing protein 5 (Homo sapiens) (UniProt Q96QE3); assay: Validation screen for small molecules that inhibit ELG1-dependent DNA repair in human embryonic kidney (HEK293T) cells expressing luciferase-tagged ELG1 (AID 493107); note: nearly all actives have a fitted effect of over 70% in size; note: potency is the fitted concentration of half-maximal effect
Method in brief: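 Compounds reducing 5-fluorouridine-driven ELG1-luciferase signal in HEK293T cells were scored; exposure lasted 16 hr at 37 °C with luminescence detected via ONE-Glo.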

[11] = target: Thyrotropin-releasing hormone receptor (Homo sapiens) (UniProt P34981); assay: qHTS for Small Molecule Agonists and Allosteric Enhancers of Human TRH Receptor: Validation Screen for Agonists (AID 493127;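 active = calcium activation more than 3 SD above the typical response in the agonist read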;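 note: intracellular calcium rise by fluo-8 fluorescence before TRH EC20 addition; 0% is about no effect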); details: TRH receptor agonist cell assay; at 2 µM; stronger effect = higher value
Method in brief: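 Kinetic fluorescence assay of agonist-induced calcium release: overnight-plated TRHR cells, room-temperature fluo-8 loading, baseline then compound addition with per-second reads.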

[12] = Nrf2 qHTS screen for inhibitors: Validation (AID 493153; active = well fitted inhibition curve with a large enough effect in the main read-out, with a control signal flat, not every such curve was filed as active); details: viability change: measured here: cytotoxicity max response
Method in brief: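 In this counterscreened reporter format, each well gives two signals: CellTiter-Fluor fluorescence for cytotoxicity and ARE-luciferase luminescence for Nrf2 function. A549 ARE_Fluc cells in 5% FBS OPTI-MEM were exposed to compound titrations for 18-24 h.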

[13] = qHTS for Inhibitors of Cell Surface uPA Generation: Validation Assay (AID 493164);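 note: RAW 264.7 macrophage cells exposed to compound for 18 h; 0% is about no effect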
Method in brief: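 Compounds are titrated over seven points (2.45 nM–38.3 uM final) onto pre-plated RAW 264.7 cells and incubated for 18 h. Retained intracellular ATP, measured with ATP-Lite, indicates blocked lethal factor entry.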

[14] = target: Galactokinase (Homo sapiens) (UniProt P51570); assay: qHTS Validation Assay for Inhibitors of Human Galactokinase (GALK) (AID 493189); note: 0% is about no effect
Method in brief: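 5 nM GALK / 100 uM galactose / 35 uM ATP, 20 mM HEPES pH8.0, 5 mM MgCl2, 60 mM NaCl, 1 mM DTT, 0.01% BSA (final). RT 1 h; Kinase-Glo Plus luminescence.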

[15] = target: ATP-dependent 6-phosphofructokinase (Trypanosoma brucei brucei) (UniProt O15648); assay: qHTS Assay to Find Inhibitors of T. brucei phosphofructokinase: hit validation (AID 492961); note: potency is the fitted concentration of half-maximal effect
Method in brief: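 ADP-Glo luminescence read-out of ADP formed by 1.25 nM PFK from 0.1 mM ATP and 0.5 mM F6P (TEA pH 8.0, 45 min, RT). Compounds titrated; activity normalized to no-enzyme and full-enzyme controls.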

[16] = target: Flap endonuclease 1 (Homo sapiens) (UniProt P39748); assay: qHTS Validation Assay for the Inhibitors of Human Flap endonuclease 1 (FEN1) (AID 488816); note: % is set by controls: 0 for no effect and ±100 for the full control effect
Method in brief: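 qHTS format: compounds and 10 nM FEN1 incubated 15 min at room temperature before adding 50 nM substrate. Cleavage followed by reads at 0 and 15 min; normalized data fitted to a four-parameter Hill curve.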

[17] = target: Chromobox protein homolog 1 (Homo sapiens) (UniProt P83916); assay: qHTS Validation Assay for Inhibitors of HP1-beta Chromodomain Interactions with Methylated Histone Tails (AID 488953); note: nearly all actives have a fitted effect of over 50% in size; note: potency is the fitted concentration of half-maximal effect
Method in brief: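 Compounds pinned into a preassembled complex of HP1-beta and trimethyl-K9 histone H3(1-18) biotin peptide (50 nM each; PBS pH 7.4, 0.01% Tween-20). After 30 min, bead-based AlphaScreen detection followed.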

[18] = target: Tyrosyl-DNA phosphodiesterase 1 (Homo sapiens) (UniProt Q9NUW8); assay: Confirmation Assay for Inhibitors of Tyrosyl-DNA Phosphodiesterase (TDP1) (AID 489007); details: recombinant human TDP1 enzymatic activity, dose-response; note: potency is the fitted concentration of half-maximal effect; nearly all actives have a fitted effect of over 40% in size
Method in brief: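 Loss of AlphaScreen signal reports Tdp1 cleavage of a dual-labelled DNA substrate. Conditions: 1 nM E. coli-derived enzyme, 15 nM substrate, 15 min compound preincubation, 5 min reaction, 10 min bead incubation, all at room temperature.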

[19] = target: D(1A) dopamine receptor (Homo sapiens) (UniProt P21728); assay: HTS Assay for Allosteric Agonists of the Human D1 Dopamine Receptor: Primary Screen for Antagonists (AID 488983);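 note: calcium flux response to an EC80 dopamine challenge measured with no-wash dye; % is set by controls: 0 for no effect and ±100 for the full control effect; nearly all actives have a fitted effect of over 65% in size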
Method in brief: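 In this primary screen, compounds are applied to calcium-dye-loaded HEK293 T-REx cells with force-coupled D1 expression induced overnight at 30 C. An EC80 of dopamine follows the 180 s compound phase, and calcium is monitored for a further 180 s.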

Chromobox protein homolog 1 (Homo sapiens), sequence (P83916 whole entry, looked up): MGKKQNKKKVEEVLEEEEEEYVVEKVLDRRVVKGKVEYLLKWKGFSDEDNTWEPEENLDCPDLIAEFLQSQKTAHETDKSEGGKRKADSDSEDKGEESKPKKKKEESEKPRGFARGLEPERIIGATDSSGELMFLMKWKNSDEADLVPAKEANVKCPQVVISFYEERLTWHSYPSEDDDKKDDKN
Thyrotropin-releasing hormone receptor (Homo sapiens), sequence (P34981 whole entry, looked up): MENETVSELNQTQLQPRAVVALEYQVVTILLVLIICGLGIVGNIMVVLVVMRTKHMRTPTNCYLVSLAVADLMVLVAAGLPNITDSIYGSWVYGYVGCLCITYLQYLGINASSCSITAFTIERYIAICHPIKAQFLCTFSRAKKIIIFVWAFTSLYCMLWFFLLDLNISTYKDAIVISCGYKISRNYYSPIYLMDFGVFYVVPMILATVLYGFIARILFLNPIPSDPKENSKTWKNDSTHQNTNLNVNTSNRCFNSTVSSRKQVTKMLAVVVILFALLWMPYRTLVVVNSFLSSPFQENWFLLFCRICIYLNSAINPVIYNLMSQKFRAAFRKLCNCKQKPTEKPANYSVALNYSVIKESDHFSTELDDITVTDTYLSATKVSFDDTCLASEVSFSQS
Galactokinase (Homo sapiens), sequence (P51570 whole entry, looked up): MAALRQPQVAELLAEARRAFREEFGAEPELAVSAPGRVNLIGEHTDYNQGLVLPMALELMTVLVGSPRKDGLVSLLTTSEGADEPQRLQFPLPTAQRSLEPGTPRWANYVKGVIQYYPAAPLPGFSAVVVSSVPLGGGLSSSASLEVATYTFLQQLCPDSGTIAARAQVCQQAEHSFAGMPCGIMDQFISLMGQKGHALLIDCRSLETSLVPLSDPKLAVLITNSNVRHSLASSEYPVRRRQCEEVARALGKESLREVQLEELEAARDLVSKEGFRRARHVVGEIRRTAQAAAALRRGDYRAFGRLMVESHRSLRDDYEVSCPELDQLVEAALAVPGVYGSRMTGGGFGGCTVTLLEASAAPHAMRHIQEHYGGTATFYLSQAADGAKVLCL
Flap endonuclease 1 (Homo sapiens), sequence (P39748 whole entry, looked up): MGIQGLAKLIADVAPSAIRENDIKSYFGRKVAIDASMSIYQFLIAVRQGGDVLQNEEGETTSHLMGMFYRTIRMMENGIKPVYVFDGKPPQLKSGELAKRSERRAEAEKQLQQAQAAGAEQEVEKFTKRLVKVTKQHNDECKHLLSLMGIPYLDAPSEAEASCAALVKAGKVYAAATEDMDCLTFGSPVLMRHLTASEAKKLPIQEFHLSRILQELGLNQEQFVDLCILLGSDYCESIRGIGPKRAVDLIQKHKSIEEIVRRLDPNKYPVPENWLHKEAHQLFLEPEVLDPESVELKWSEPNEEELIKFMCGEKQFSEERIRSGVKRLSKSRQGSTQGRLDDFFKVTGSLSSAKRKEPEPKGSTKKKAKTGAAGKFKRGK
Thioredoxin reductase 1, cytoplasmic (Rattus norvegicus), sequence (O89049 whole entry, looked up): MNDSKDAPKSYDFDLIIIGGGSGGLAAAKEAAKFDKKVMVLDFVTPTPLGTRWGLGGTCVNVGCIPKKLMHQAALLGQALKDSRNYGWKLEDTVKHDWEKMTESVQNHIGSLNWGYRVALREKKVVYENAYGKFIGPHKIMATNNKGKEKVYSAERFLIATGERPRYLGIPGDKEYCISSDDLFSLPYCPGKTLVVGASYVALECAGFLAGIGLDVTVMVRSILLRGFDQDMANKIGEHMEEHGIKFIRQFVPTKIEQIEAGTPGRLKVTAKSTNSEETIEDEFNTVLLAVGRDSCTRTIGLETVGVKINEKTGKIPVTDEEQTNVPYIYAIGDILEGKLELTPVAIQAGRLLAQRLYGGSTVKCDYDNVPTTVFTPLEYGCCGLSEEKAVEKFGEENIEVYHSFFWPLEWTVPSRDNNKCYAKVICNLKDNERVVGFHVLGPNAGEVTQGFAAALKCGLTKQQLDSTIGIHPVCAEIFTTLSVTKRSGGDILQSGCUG
ATP-dependent 6-phosphofructokinase (Trypanosoma brucei brucei), sequence (O15648 whole entry, looked up): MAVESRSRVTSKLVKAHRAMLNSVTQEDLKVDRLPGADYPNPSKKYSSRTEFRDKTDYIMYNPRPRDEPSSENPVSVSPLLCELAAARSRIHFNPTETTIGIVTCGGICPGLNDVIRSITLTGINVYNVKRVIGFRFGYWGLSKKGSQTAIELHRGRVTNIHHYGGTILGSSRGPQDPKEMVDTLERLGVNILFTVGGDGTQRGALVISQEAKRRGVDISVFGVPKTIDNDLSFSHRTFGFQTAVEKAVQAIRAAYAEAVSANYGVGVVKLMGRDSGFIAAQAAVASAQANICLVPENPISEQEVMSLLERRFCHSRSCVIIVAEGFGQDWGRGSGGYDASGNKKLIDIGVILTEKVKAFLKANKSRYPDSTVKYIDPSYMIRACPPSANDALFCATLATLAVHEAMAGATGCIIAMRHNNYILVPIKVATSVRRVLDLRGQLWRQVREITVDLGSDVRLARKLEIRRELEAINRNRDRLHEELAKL
Thyrotropin receptor (Homo sapiens), sequence (P16473 whole entry, looked up): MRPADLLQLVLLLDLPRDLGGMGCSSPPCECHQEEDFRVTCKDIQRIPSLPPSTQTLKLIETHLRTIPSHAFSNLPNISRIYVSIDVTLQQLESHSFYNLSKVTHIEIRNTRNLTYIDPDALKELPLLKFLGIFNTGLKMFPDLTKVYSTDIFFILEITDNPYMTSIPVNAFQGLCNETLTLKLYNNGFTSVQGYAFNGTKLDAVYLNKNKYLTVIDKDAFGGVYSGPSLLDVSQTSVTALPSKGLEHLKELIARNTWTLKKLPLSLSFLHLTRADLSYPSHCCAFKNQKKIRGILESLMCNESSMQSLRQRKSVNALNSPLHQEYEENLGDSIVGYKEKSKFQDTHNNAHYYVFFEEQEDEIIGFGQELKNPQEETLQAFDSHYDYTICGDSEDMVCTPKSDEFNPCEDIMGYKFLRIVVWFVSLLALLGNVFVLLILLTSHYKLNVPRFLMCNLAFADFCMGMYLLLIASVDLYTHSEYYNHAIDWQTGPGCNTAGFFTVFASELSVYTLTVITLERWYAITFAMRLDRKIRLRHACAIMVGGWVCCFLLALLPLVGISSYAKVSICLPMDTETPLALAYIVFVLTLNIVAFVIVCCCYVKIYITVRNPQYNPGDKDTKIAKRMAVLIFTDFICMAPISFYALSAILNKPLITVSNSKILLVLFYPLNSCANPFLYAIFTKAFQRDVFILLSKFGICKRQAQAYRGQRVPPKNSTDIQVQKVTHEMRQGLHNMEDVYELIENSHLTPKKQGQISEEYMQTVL
M-phase phosphoprotein 8 (Homo sapiens), sequence (Q99549 whole entry, looked up): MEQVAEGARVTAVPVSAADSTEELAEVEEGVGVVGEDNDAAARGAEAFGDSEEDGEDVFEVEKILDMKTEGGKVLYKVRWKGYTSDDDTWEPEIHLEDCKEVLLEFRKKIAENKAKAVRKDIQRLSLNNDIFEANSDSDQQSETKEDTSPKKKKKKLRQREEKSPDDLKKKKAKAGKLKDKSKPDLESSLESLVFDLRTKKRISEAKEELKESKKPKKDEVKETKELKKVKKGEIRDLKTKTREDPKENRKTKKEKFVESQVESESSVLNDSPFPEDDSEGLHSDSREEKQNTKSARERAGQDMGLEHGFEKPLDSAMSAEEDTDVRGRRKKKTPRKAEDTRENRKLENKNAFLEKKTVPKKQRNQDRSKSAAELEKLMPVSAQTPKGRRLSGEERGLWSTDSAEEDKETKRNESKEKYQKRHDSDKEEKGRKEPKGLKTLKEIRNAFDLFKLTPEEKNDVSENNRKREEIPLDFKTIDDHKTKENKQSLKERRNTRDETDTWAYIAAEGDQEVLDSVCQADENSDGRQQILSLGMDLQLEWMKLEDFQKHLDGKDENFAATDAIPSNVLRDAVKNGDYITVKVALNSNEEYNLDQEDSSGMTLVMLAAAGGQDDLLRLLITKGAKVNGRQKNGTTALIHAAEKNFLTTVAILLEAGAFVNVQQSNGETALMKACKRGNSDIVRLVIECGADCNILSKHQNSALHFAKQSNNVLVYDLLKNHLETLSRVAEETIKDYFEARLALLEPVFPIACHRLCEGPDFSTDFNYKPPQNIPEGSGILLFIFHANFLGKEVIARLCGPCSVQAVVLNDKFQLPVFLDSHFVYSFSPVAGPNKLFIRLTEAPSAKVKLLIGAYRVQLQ
Transient receptor potential cation channel subfamily V member 1 (Homo sapiens), sequence (Q8NER1 whole entry, looked up): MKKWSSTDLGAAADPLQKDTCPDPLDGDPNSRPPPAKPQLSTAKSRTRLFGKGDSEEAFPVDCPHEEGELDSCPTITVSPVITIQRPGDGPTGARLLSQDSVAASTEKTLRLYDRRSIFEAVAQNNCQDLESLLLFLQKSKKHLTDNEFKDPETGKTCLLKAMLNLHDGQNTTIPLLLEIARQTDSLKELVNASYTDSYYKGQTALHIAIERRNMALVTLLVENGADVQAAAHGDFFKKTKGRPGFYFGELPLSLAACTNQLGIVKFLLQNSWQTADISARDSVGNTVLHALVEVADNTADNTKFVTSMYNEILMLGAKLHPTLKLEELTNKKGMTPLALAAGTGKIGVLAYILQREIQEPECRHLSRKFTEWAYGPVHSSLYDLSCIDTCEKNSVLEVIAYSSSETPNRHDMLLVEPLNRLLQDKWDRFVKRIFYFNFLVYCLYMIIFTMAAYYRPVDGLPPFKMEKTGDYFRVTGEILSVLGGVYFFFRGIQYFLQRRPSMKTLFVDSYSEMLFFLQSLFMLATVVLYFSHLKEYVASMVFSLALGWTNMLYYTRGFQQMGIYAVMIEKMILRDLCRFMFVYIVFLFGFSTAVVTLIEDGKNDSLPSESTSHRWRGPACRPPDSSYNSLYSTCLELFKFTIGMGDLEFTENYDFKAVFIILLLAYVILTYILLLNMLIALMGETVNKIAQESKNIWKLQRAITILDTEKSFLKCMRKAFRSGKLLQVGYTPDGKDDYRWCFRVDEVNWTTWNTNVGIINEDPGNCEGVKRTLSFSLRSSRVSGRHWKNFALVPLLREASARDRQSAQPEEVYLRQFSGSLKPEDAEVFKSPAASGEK

Oc1ccc2c3c1O[C@H]1c4[nH]c5c(c4C[C@@]4(O)[C@@H](C2)N(CC2CC2)CC[C@]314)C[C@@]1(O)[C@H]2Cc3ccc(O)c4c3[C@@]1(CCN2CC1CC1)[C@H]5O4
inactive: outcome [1] | Potency [2] | Potency [3] | outcome [4] | outcome [5] | outcome [6] | Potency [7] | outcome [8] | outcome [9] | Potency [10] | activation [11] 0.625% | outcome [12] | outcome [13] | outcome [14]
0%: viability change [12]

CC[C@@H]1C(=O)OC[C@@H]1Cc1cncn1C
inactive: Potency [3] | outcome [5] | outcome [6] | outcome [14]

Cc1ccc(Cl)c(O)c1
inactive: Potency [15]

O=[N+]([O-])c1ccc([As](=O)(O)O)cc1
inactive: Potency [15]

CC[C@@]1(O)C(=O)OCc2c1cc1n(c2=O)Cc2cc3ccccc3nc2-1
active: Potency [10] 0.461 µM
inactive: outcome [1] | Potency [2] | Potency [16] | Potency [3] | outcome [4] | outcome [5] | outcome [6] | Potency [7] | outcome [8] | outcome [9] | activation [11] -0.188% | outcome [13] | outcome [14]

NC1=NC(=O)N2CC12 (centres undefined)
inactive: Potency [15]

C[N+]1(C)C2CC(OC(=O)[C@H](CO)c3ccccc3)CC1C1OC12 (some centres undefined)
7.5 nM (active) and inactive: Potency [17]
inactive: Potency [16] | Potency [3]

CN[C@@H](C)[C@H](O)c1ccccc1
inactive: outcome [6] | activation [11] 3.19% | outcome [14]
active: Potency [3] 3.55 µM

Cc1nccc2c1[nH]c1ccccc12
active: Potency [10] 9.2 µM
inactive: outcome [1] | Potency [2] | Potency [3] | Potency [17] | outcome [4] | outcome [5] | outcome [6] | Potency [7] | outcome [8] | outcome [9] | activation [11] 0.938% | outcome [12] | outcome [13] | outcome [14]
6.29%: viability change [12]

COc1ccc2c(c[n+](C)c3c4cc5c(cc4ccc23)OCO5)c1OC
inactive: outcome [1] | Potency [2] | Potency [3] | outcome [4] | outcome [5] | outcome [6] | Potency [7] | outcome [8] | outcome [9] | Potency [10] | activation [11] 0.625% | outcome [13] | outcome [14]

Clc1ccc(C(c2ccc(Cl)cc2)n2cc[n+](CC(OCc3ccc(Cl)cc3Cl)c3ccc(Cl)cc3Cl)c2)cc1 (centres undefined)
35.5 µM (active) and inactive: Potency [3]
active: Potency [17] 50.1 µM
inactive: Potency [16] | outcome [5] | outcome [6] | outcome [9] | activation [11] -4.62% | outcome [14]

Cc1nc(-c2ccc(-c3ccc(C(=O)N4CCc5cc6c(cc54)C4(CCN(C)CC4)CO6)cc3)c(C)c2)no1
inactive: outcome [5] | outcome [6] | activation [11] 1.44% | outcome [14]
active: Potency [3] 11.2 µM

CC(=O)[O][Hg][c]1ccccc1
active: Potency [18] 10 µM | Potency [15] 7.94 µM

Cc1cc(O)ccc1Cl
inactive: Potency [15]

C/C=C(/C)C(=O)O[C@H]1C(C)=C2[C@H]([C@@H]1OC(=O)CCCCCCC)[C@@](C)(OC(C)=O)C[C@H](OC(=O)CCC)[C@@]1(O)[C@H]2OC(=O)[C@@]1(C)O
inactive: Potency [16] | Potency [3] | Potency [17] | outcome [4] | outcome [9] | outcome [13]

CS(=N)(=O)CC[C@H](N)C(=O)O (some centres undefined)
3.11%: viability change [12]
inactive: outcome [1] | Potency [2] | Potency [16] | Potency [3] | outcome [4] | outcome [5] | outcome [6] | Potency [7] | outcome [8] | outcome [9] | Potency [10] | activation [11] 0.312% | outcome [12] | outcome [13] | outcome [14]

C[N+](C)(C)CC(=O)O
inactive: Potency [16] | Potency [3] | outcome [5] | outcome [14]

O=C(O)C(Cl)Cl
inactive: Potency [15]

CN1C2CCC1CC(OC(=O)c1cc(Cl)cc(Cl)c1)C2 (centres undefined)
1.01%: viability change [12]
inactive: Potency [2] | Potency [16] | Potency [3] | Potency [17] | outcome [4] | outcome [5] | outcome [6] | outcome [8] | Potency [19] | outcome [9] | Potency [10] | activation [11] 3.5% | outcome [12] | outcome [13] | outcome [14]

CC[N+]1(CCOC(=O)C(O)(c2ccccc2)c2ccccc2)CCCCC1
inactive: Potency [15]

CN[C@@H]1C[C@@H](c2ccc(Cl)c(Cl)c2)c2ccccc21
active: Potency [7] 12.6 µM | Potency [10] 23.1 µM
inactive: outcome [1] | Potency [2] | Potency [3] | Potency [17] | outcome [4] | outcome [6] | outcome [8] | outcome [9] | activation [11] 29.8% | outcome [12] | outcome [13] | outcome [14]
3.66%: viability change [12]

S=C(NC1CCCCC1)N1CCC(c2cnc[nH]2)CC1
inactive: outcome [1] | Potency [2] | Potency [16] | Potency [3] | outcome [4] | outcome [6] | Potency [7] | outcome [8] | outcome [9] | Potency [10] | activation [11] 0.5% | outcome [12] | outcome [13] | outcome [14]
-5.13%: viability change [12]

CCn1cc(C(=O)O)c(=O)c2cc3c(cc21)OCO3
active: Potency [17] 0.0067 µM
inactive: outcome [1]

NC1CCc2cc(O)c(O)cc2C1 (centres undefined)
active: Potency [3] 79.4 µM | Potency [7] 0.158 µM
10.6%: viability change [12]
inactive: outcome [1] | outcome [4] | outcome [5] | outcome [6] | outcome [8] | outcome [9] | Potency [10] | activation [11] 0.75% | outcome [12] | outcome [13] | outcome [14]

CCCN(CCC)C1CCc2ccc(O)cc2C1 (centres undefined)
-3.98%: viability change [12]
inactive: Potency [2] | Potency [16] | Potency [3] | Potency [17] | outcome [4] | outcome [5] | outcome [6] | Potency [7] | outcome [8] | outcome [9] | Potency [10] | activation [11] -5.19% | outcome [12] | outcome [13] | outcome [14]
